Source: PubChem BioAssay (several laboratories)
LANA-H2B inh: blocks KSHV LANA binding to histone H2A/H2B. Q9QR71. cell-free LANA-H2A/H2B peptide, fluorescence polarization. inhibition, % (no concentration beside the values). 0.6% of 320,000 active. AID 2629; in the data active means inhibition mostly above about 10%, no sharp cut-off; inactive means mostly below about 6.7%
TLR4-MyD88 BLA: blocks binding of human TLR4 to MyD88; O00206+Q99836; inhibition, % at 8.4 µM; 0.18% of 200,000 active; HeLa CL3-4 TLR4/MyD88 BLA complementation, FRET ratio; in the data active means inhibition above about 25%
TLR9-MyD88 inh: blocks human TLR9 binding to MyD88 | CHO BLA complementation TLR9-MyD88, CCF4 FRET ratio | inhibition, % at 4.98 µM | Q9NR96+Q99836 | 0.21% of 340,000 active;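 active means inhibition above the mean over all tested compounds plus 3 SD, cut at about 21% in these data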
Rtt109 Vps75: blocks Candida albicans Rtt109/Vps75 acetyltransferase activity. Q5AAJ8. purified Rtt109/Vps75, ThioGlo CoA-SH fluorescence, 4 h. inhibition, % at 34.9 µM. 0.16% of 330,000 active;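 active means inhibition of at least 50% in every replicate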
Target sequence (Q5AAJ8 whole entry, looked up): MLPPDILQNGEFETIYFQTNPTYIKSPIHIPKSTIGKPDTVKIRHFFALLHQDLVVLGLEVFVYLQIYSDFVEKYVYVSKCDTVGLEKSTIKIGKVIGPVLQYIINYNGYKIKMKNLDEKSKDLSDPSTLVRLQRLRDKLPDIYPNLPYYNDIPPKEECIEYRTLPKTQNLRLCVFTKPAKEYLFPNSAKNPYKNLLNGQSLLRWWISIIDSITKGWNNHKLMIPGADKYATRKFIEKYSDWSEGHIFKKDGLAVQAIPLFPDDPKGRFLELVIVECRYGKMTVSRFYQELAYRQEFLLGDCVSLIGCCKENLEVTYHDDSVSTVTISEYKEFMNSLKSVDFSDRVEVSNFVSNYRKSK
m5-HT2A agonist: mouse HTR2A agonism via beta-arrestin recruitment. P35363. CHO-K1 mHTR2A beta-arrestin complementation, luminescence; percent of 30 µM serotonin response. activation, % at 7.6 µM. 0.66% of 360,000 active;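 active means activation above a run cutoff, the mean activation of all tested compounds plus 3 SD, cut at about 14% in these data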
NOD2 RIPK2 PPI: blocks binding of human NOD2 to RIPK2 | O43353 | CHO BLA complementation NOD2-RIPK2, CCF4 ratio | inhibition, % at 4.98 µM | 0.38% of 360,000 active; in the data active means inhibition above about 21%
Large screens that a line does not name were inactive. Sampled rows, rich in hits. Any-hit rate of the full collection: about 1.8%.

CCC(C)[C@H]1CNC(=S)N1CCC12CC3CC(CC(C3)C1)C2 (stereo partly specified)	LANA-H2B inh 16 (no result: TLR4-MyD88 BLA)
Cc1nc2c(C#N)c[nH]n2c(=O)c1CCO	none (no result: TLR4-MyD88 BLA)
O=C(CSC1=NCCN1)Nc1cccc([N+](=O)[O-])c1	Rtt109 Vps75 113.1
CCC(=O)N1c2ccc(S(=O)(=O)CCC(=O)N3CCN(c4ccccc4F)CC3)cc2CC1C (stereo unspecified)	none (no result: TLR4-MyD88 BLA)
C[C@@H]1CN([C@H](C)CO)C(=O)c2cc(NC(=O)Nc3ccc(C(F)(F)F)cc3)ccc2O[C@H]1CN(C)S(=O)(=O)c1ccc(Cl)cc1	LANA-H2B inh active (no result: TLR4-MyD88 BLA)
CC1(C(=O)Nc2cccnc2)Cc2c(-c3ccc4c(c3)OCO4)ccnc2O1 (stereo unspecified)	none (no result: LANA-H2B inh, TLR4-MyD88 BLA, TLR9-MyD88 inh, Rtt109 Vps75)
Clc1ccc(C2=CSC3=NCCN23)c(Cl)c1	none (no result: TLR4-MyD88 BLA, Rtt109 Vps75)
O=C1NC[C@H](CCCCN2CCN(CCC3CCCCC3)C(=O)C2=O)N(CCC2CCCCC2)C1=O	none (no result: LANA-H2B inh, TLR4-MyD88 BLA, TLR9-MyD88 inh, Rtt109 Vps75)
CC(Oc1ccccc1)C(=O)NC1CC(C)(C)NC(C)(C)C1 (stereo unspecified)	LANA-H2B inh 17
CC1(C(=O)NCCC#N)CCN1C(=O)CC(c1ccccc1)c1ccccc1 (stereo unspecified)	none (no result: LANA-H2B inh, TLR4-MyD88 BLA, TLR9-MyD88 inh, Rtt109 Vps75)
COCCOc1nc2c(c(=O)n(C)c(=O)n2C)n1CCc1ccccc1	LANA-H2B inh 11
COc1cc(/C=N/NC(=O)CSc2ccccn2)ccc1O	none (no result: TLR4-MyD88 BLA)
COc1ccc(/C=N/NC(=O)COc2ccc(Cl)cc2Cl)cc1Cn1nc(C)cc1C	Rtt109 Vps75 54
CCOC(=O)C1=CCN(S(=O)(=O)c2ccc(F)cc2)C1c1ccc(F)cc1 (stereo unspecified)	none (no result: LANA-H2B inh, TLR4-MyD88 BLA, TLR9-MyD88 inh, Rtt109 Vps75)
CN(c1ccccc1)S(=O)(=O)c1cccc(NC(=O)CCNC(=O)c2ccc(Cl)cc2)c1	LANA-H2B inh 165 (no result: TLR4-MyD88 BLA)
O=C(CSC1=NC2(CCCCC2)N=C1c1ccccc1)Nc1ccc2c(c1)OCCO2	Rtt109 Vps75 170
O=C(Nc1ccccc1SC(=O)c1ccccc1)c1ccccc1	none (no result: LANA-H2B inh, TLR4-MyD88 BLA, Rtt109 Vps75)
O=C(NCCCN1CCCC1=O)c1cc(S(=O)(=O)N2CCOCC2)ccc1Cl	none (no result: TLR4-MyD88 BLA)
O=C(NC1CCCC1)N[C@@H]1C=C[C@@H](CC(=O)N2CCOCC2)O[C@@H]1CO	none (no result: LANA-H2B inh, TLR4-MyD88 BLA, TLR9-MyD88 inh, Rtt109 Vps75)
O=C(O)c1ccccc1N=Nc1ccc(O)cc1	m5-HT2A agonist 19.4 (no result: TLR4-MyD88 BLA)
CC1CCCCN1C(=O)c1ccc(C(=O)Nc2ccc(F)cc2)cc1 (stereo unspecified)	none (no result: TLR4-MyD88 BLA)
COc1cc(OC)c(C=NNC(=S)NC23CC4CC(CC(C4)C2)C3)c(OC)c1	none (no result: LANA-H2B inh, TLR4-MyD88 BLA)
CSCCC(C(=O)NC1CCCC1)n1c(-c2ccccn2)nc2ccccc21 (stereo unspecified)	none (no result: LANA-H2B inh, TLR4-MyD88 BLA, TLR9-MyD88 inh, Rtt109 Vps75)
CCOC(=O)C1(C)CCCCCN1C(=O)c1ccc(SC(F)(F)F)cc1 (stereo unspecified)	none (no result: LANA-H2B inh, TLR4-MyD88 BLA, TLR9-MyD88 inh, Rtt109 Vps75)
CCCOc1ccc(/C=N/NC(=O)CSc2ccccn2)cc1OC	LANA-H2B inh 12 (no result: TLR4-MyD88 BLA)
CNc1nc(-c2ccc(S(=O)(=O)N3CCCCC3)cc2)cs1	LANA-H2B inh 15 (no result: TLR4-MyD88 BLA)
COCCC1CCCCN1C(=O)c1cccc(OC2CCN(S(C)(=O)=O)CC2)c1 (stereo unspecified)	LANA-H2B inh 17 (no result: TLR4-MyD88 BLA)
COc1cc(-c2cnc3c(NC=O)cc(-c4ccc(S(C)(=O)=O)cc4)cn23)cc(OC)c1OC	none (no result: LANA-H2B inh, TLR4-MyD88 BLA, TLR9-MyD88 inh, Rtt109 Vps75)
COc1cccc(NC(=O)COC(=O)c2cc(=O)c3ccccc3o2)c1	none (no result: TLR4-MyD88 BLA)
CC[C@@H]1C/C=C\Cc2ccccc2[C@@H](C(=O)C[C@H](O)CC(C)=O)OC1=O	LANA-H2B inh active (no result: TLR4-MyD88 BLA)
COc1cc(CNCc2ccccc2)cc(Cl)c1OC	none
Cc1cc(NC(=O)NC(=O)c2ccccc2)no1	none (no result: TLR4-MyD88 BLA)
C[C@@H]1CCCCO[C@H](CN(C)C(=O)C2CCCCC2)[C@@H](C)CN([C@H](C)CO)C(=O)c2cc(N(C)C)ccc2O1	none (no result: LANA-H2B inh, TLR4-MyD88 BLA, Rtt109 Vps75)
COCc1cccc(-c2csc(C(C)(O)c3ccc(OC)cc3)n2)c1 (stereo unspecified)	none (no result: LANA-H2B inh, TLR4-MyD88 BLA, TLR9-MyD88 inh, Rtt109 Vps75)
COc1cccc(-c2nn(C)c3sc(C(=O)N4CCN(c5ccccn5)CC4)cc23)c1	Rtt109 Vps75 51
CCN(CC)c1ncnc2c1ncn2[C@H]1CN(Cc2ccc(-c3ccccc3)cc2)C[C@@H](CO)O1	none (no result: LANA-H2B inh, TLR4-MyD88 BLA, TLR9-MyD88 inh, Rtt109 Vps75)
CCN(C[C@H]1N[C@@](C)(C(=O)OC)[C@H]2C(=O)N(C)C(=O)[C@@H]12)C(=O)c1ccc(C)cc1	LANA-H2B inh 67 (no result: TLR4-MyD88 BLA)
O=C(CCn1c(=O)c2ccccc2n(Cc2cccc([N+](=O)[O-])c2)c1=O)N1CCc2ccccc2C1	Rtt109 Vps75 59
COCCNC(=O)C1(C)CCCN(C(=O)Cc2ccc3ccccc3c2)C1 (stereo unspecified)	none (no result: LANA-H2B inh, TLR4-MyD88 BLA, TLR9-MyD88 inh, Rtt109 Vps75)
Cc1ccc(CNC(=O)C2CCC(=O)N(CCc3ccccc3)C2)s1 (stereo unspecified)	LANA-H2B inh 17.9 (no result: TLR4-MyD88 BLA)
Cc1ccccc1C(=O)Nc1ccc2c(C#N)c3nc4ccccc4nc3n2c1	LANA-H2B inh 28
